# An excerpt weighted towards active compounds, which were near 9% of everything screened.
# BAZ2B block: blocks human BAZ2B; Q9UIF8; AlphaScreen BAZ2B-H3K14Ac peptide displacement; Potency, µM (highest dose often 114 µM), for the others: at the highest dose activity change, negative = inhibition, actives largely listed as inhibitors; actives 4.4% (n = 360,000); note: % is set by controls: 0 for no effect and ±100 for the full control effect; nearly all actives have a fitted effect of over 60% in size
#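 AlphaScreen displacement: compounds (up to 110uM) incubated 30 min at room temperature with a preformed 50 nM BAZ2B/50 nM biotinylated H3K14Ac peptide complex in PBS pH 7.4 with Tween-20. Donor and acceptor beads at 10 ug/mL final added, 20 min light-protected before reading.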
# HP1b binding inh: blocks HP1-beta chromodomain binding to methylated histone tails | P83916 | AlphaScreen HP1-beta / biotin-H3K9me3 peptide binding | Potency, µM (highest dose often 114 µM), inactives show at the highest dose activity change, negative = inhibition, actives largely listed as inhibitors | actives 0.56% (n = 390,000); note: nearly all actives have a fitted effect of over 70% in size
#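 AlphaScreen: HP1-beta (50 nM) preformed 30 min with biotin-H3(1-18)K9me3 peptide (50 nM) in PBS pH 7.4, 0.01% Tween-20. Compound added for 30 min at RT, then streptavidin donor/nickel chelate acceptor beads (10 ug/mL) for 30 min.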
# 12-LOX inh: ALOX12 (human) lipoxygenase inhibition; actives 1.1% (n = 580,000); purified 12hLO, xylenol orange hydroperoxide absorbance; Potency, µM (series often up to 108 µM), for the others: top-dose activity change, negative = inhibition, usual class: inhibitors; P18054; note: % is set by controls: 0 for no effect and ±100 for the full control effect
#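 Hydroperoxide product was detected by ferrous iron/xylenol orange as the 573 to 405 nm absorbance ratio. Arachidonic acid at 40 uM (final) was turned over for 30 min at room temperature by 150 nM human 12hLO, pH 7.0 Hepes buffer, after 15 min compound preincubation.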
# PLK1 PBD inh: PLK1 (human) polo-box domain binding inhibition. actives 2.8% (n = 360,000). Plk1 PBD binding of FITC phosphopeptide, fluorescence polarization. Potency, µM, for the others: max response, negative = inhibition, actives largely listed as inhibitors. P53350; note: series mostly up to about 57 µM; % is set by controls: 0 for no effect and ±100 for the full control effect; nearly all actives have a fitted effect of over 65% in size
# G9a inh: inhibitors of human histone lysine methyltransferase G9a. G9a H3K9 monomethylation, AlphaScreen, 2 h. Potency, µM (highest dose often 102 µM), for inactives: at the top dose activity, negative = inhibition, usual class: inhibitors. actives 8.8% (n = 350,000). AID 504332; note: % is set by controls: 0 for no effect and ±100 for the full control effect; nearly all actives have a fitted effect of over 75% in size
#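 AlphaScreen detection with an anti-monomethyl H3K9 antibody quantified product after a 2 h room-temperature reaction containing 500 nM biotinylated H3K9 peptide, 20 µM SAM and 20 nM enzyme, which had been preincubated 15 min with compound.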
# JMJD2A Tudor: inhibitors of human JMJD2A Tudor domain; Potency, µM (highest dose often 114 µM), for the others: at the highest dose activity change, negative = inhibition, most hits filed as inhibitors; actives 4.4% (n = 390,000); AlphaScreen JMJD2A-Tudor / H3K4me3 peptide binding; note: % is set by controls: 0 for no effect and ±100 for the full control effect; nearly all actives have a fitted effect of over 50% in size
# Target sequence (O75164 whole entry, looked up, the tested form may be a part): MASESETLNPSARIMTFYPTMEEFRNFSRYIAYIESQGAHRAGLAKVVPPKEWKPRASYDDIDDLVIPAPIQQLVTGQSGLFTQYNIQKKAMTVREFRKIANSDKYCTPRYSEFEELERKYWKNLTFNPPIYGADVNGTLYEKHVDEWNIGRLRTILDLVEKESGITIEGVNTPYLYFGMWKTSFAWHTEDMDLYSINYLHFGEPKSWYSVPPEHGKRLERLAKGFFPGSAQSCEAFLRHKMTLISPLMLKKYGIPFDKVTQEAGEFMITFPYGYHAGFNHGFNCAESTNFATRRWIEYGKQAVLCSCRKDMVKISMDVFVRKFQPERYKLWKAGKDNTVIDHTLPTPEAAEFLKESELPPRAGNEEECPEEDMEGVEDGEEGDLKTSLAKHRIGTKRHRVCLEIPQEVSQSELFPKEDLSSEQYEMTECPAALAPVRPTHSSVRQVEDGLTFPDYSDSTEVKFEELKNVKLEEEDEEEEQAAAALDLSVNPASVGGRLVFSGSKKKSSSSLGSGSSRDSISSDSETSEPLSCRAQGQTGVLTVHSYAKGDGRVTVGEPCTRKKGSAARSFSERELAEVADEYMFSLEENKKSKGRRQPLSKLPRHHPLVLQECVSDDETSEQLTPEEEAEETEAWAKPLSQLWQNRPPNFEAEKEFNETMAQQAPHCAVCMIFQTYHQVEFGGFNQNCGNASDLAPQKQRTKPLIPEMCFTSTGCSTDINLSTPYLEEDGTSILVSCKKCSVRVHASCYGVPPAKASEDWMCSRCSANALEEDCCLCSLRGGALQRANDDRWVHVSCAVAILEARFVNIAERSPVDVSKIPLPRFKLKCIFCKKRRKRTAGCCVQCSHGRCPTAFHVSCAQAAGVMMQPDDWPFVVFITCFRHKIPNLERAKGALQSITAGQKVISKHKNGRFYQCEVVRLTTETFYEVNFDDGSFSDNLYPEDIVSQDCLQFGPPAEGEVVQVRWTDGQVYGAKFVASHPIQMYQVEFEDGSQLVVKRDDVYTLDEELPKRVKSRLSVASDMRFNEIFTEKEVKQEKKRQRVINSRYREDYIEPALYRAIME
# An asterisk follows results filed as active; ? = inconclusive; · = no result shown; ! = not confirmed by another sample; [ ] = another dose, or the depositor's remark. Calls come from the whole dose curve; as a rule, active = well fitted curve in the direction sought with a large enough effect; inconclusive = small, poorly fitted or top-dose-only effect, or another doubt; inactive = no such curve, though single readings can be large; an effect the other way counts as inactive or inconclusive. Potency is the fitted concentration of half-maximal effect.
SMILES,BAZ2B block,HP1b binding inh,12-LOX inh,PLK1 PBD inh,G9a inh,JMJD2A Tudor
COc1ccc(CCN(C)C(=O)C2CC(=O)N(Cc3ccc(C)cc3)C2)cc1OC (stereo unspecified),3.6%,26.0%,8.4%,-8.5%,0.0%[59 µM],-3.0%
C=CCn1c(C)c(/C=C/c2cc[n+](C)cc2)c2ccccc21,3.4%,23.9%,-33.7%,65.8%,44.7µM*,-8.3%
Cc1ccc(NC(=O)C2=CCN(S(=O)(=O)c3ccc(F)cc3)CC2)c(C)c1,-0.2%,48.4%,12.3%,-11.4%,?,-7.6%
CC1=CC(=O)c2c(O)ccc(O)c2C1=O,3.55µM*,·,·,·,-189.3%[59 µM],·
COc1ccc(C(=O)Nc2ccc3oc(-c4ccc(F)cc4Cl)nc3c2)cc1,1.0%,19.0%,-6.5%,·,-8.8%[59 µM],-18.3%
CCN(CC)c1ccc(NC(=O)c2ccco2)cc1,-33.8%,-0.8%,-27.7%,-1.7%,35.5µM*,?
CCOC(=O)C1=C(C)OC(N)=C(C#N)C1c1cc2c(cc1Br)OCO2 (stereo unspecified),-38.5%,-9.5%,?,-13.2%,?,-33.8%
Cc1n[nH]c(=O)c2c(NC(=O)COC(=O)/C=C/c3cccc(C(F)(F)F)c3)oc(C)c12,6.5%,40.0%,-9.1%,-16.9%,10µM*,-20.0%
Cc1cccc(Nc2nnc(SCC(=O)c3c(N)n(C4CC4)c(=O)[nH]c3=O)s2)c1,15.4%,38.4%,495.7%,-6.1%,17.1%[12.7 µM],-3.7%
CCNC(=O)CN1C(=O)NC2(CCCCCC2)C1=O,6.5%,0.7%,-4.3%,-8.0%,8.0%,?
COc1ccc(COC(=O)N/C=C/c2ccco2)cc1,-27.5%,24.1%,?,-2.3%,50.1µM*,-2.8%
CN1CCC/C1=C1/C(=O)N(c2ccccc2)N=C1NC(=O)Nc1cccc(Cl)c1,-17.6%,-16.0%,-14.3%,3.77µM*,-36.3%,20µM*
CC(=O)Nc1ccc(-c2csc(NC(=O)c3ccc(C)o3)n2)cc1,-34.1%,16.8%,-14.4%,-9.1%,44.7µM*,-13.3%
Cc1ccc(-n2cc(CN3CCNC(=O)CC3)c(-c3cccc(C)c3)n2)cc1,?,?,-4.1%,16.8µM*,·,?
CN1OC[C@@H]2CN(Cc3cc(Cl)cc(Cl)c3)[C@H](c3cccc(Oc4ccccc4)c3)C[C@@H]21,·,-2.1%,8.6%,-8.8%,·,89.1µM*
Cc1cccc(C)c1NC(=O)/C(=C/c1ccco1)c1ccccc1,-37.1%,0.6%,?,0.1%,31.6µM*,-17.7%
CCCNC(=O)c1cc(-c2ccc(OC)cc2OC)nc2ccccc12,·,·,12.6µM*,·,·,·
O=C(NC1CCCc2ccccc21)c1ccccc1Br (stereo unspecified),10.0%,28.1%,8.5%[57.4 µM],-3.7%,43.3%[12.7 µM],-7.3%
COc1ccccc1C(=O)NC(CCSC)C(=O)OCC(=O)NC(=O)NCc1ccco1 (stereo unspecified),50.1µM*,-11.7%,69.8%,-12.6%,-9.0%[59 µM],?
CCOC(=O)C1(Cc2ccccc2)CCCN(CCO)C1 (stereo unspecified),-1.3%,22.8%,-4.1%,-13.2%,-11.6%[0.501 µM],-4.8%
COc1cc(C(=O)Nc2ccc(NC(=O)c3ccc(C(C)(C)C)cc3)cc2)cc(OC)c1OC,-1.3%,19.8%,-18.4%,·,1.7%[59 µM],-7.8%
Cc1ccc(C(=O)Nc2ccc(S(=O)(=O)Nc3cnc4ccccc4n3)cc2)cc1,-5.0%,39.3%,?,-12.3%,50.1µM*,-13.0%
Cc1ccn2c(Nc3ccc4c(c3)OCO4)c(-c3ccc(N(C)C)cc3)nc2c1,·,-2.9%,?,·,2µM*,?
Cc1cc(OCC(=O)c2ccc(Br)cc2)ccc1N1C(=O)CCC1=O,21.6%,20.6%,-21.6%,-5.2%,?,-11.9%
COc1ccc(Nc2nc(-c3ccc4c(c3)NC(=O)CO4)cs2)cc1,-26.0%,?,?,?,44.7µM*,?
CC(C)OCCCNC(=O)C(=O)N/N=C/c1ccc(OCc2ccccc2)cc1,-29.2%,18.5%,?,4.9%,4.1%,2.9%

# Screening data from PubChem BioAssay.
